The chains are these.
T1: RBFOX1 RRM (Homo sapiens, UniProt Q9NWB1 109-208)
T1 sequence: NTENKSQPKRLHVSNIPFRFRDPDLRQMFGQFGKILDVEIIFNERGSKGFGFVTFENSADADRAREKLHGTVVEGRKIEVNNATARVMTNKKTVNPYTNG

B1: UGCGAUA (DNA:RNA)
RNA: GGGAGACCGGAAUUCAGAUUGUCCUGCGAUAUUAAAUCCCGUCGUAGCCACCA
DNA 1: CAATCTGAATTCCGGTCTCCC
DNA 2: TGGTGGCTACGACGGGATT
B2: UUGAGCA (DNA:RNA)
RNA: B1 RNA with G26U, C27G, G28A, A29G, U30C
DNA 1: CAATCTGAATTCCGGTCTCCC
DNA 2: TGGTGGCTACGACGGGATT
B3: CUUUUUG (DNA:RNA)
RNA: B1 RNA with U25C, G26U, C27U, G28U, A29U, A31G
DNA 1: CAATCTGAATTCCGGTCTCCC
DNA 2: TGGTGGCTACGACGGGATT
B4: UCAACCU (DNA:RNA)
RNA: B1 RNA with G26C, C27A, G28A, A29C, U30C, A31U
DNA 1: CAATCTGAATTCCGGTCTCCC
DNA 2: TGGTGGCTACGACGGGATT
B5: UACCUGU (DNA:RNA)
RNA: B1 RNA with G26A, G28C, A29U, U30G, A31U
DNA 1: CAATCTGAATTCCGGTCTCCC
DNA 2: TGGTGGCTACGACGGGATT
B6: AGGGCGU (DNA:RNA)
RNA: B1 RNA with U25A, C27G, A29C, U30G, A31U
DNA 1: CAATCTGAATTCCGGTCTCCC
DNA 2: TGGTGGCTACGACGGGATT
B7: GUUUUGU (DNA:RNA)
RNA: GGGAGACCGGAAUUCAGAUUGUCCGUUUUGUUUAAAUCCCGUCGUAGCCACCA
DNA 1: CAATCTGAATTCCGGTCTCCC
DNA 2: TGGTGGCTACGACGGGATT
B8: AAUCCAC (DNA:RNA)
RNA: B7 RNA with G25A, U26A, U28C, U29C, G30A, U31C
DNA 1: CAATCTGAATTCCGGTCTCCC
DNA 2: TGGTGGCTACGACGGGATT
B9: UGCAUUG (DNA:RNA)
RNA: B1 RNA with G28A, A29U, A31G
DNA 1: CAATCTGAATTCCGGTCTCCC
DNA 2: TGGTGGCTACGACGGGATT
B10: CGGUGCA (DNA:RNA)
RNA: B1 RNA with U25C, C27G, G28U, A29G, U30C
DNA 1: CAATCTGAATTCCGGTCTCCC
DNA 2: TGGTGGCTACGACGGGATT
B11: UGCAGCA (DNA:RNA)
RNA: B1 RNA with G28A, A29G, U30C
DNA 1: CAATCTGAATTCCGGTCTCCC
DNA 2: TGGTGGCTACGACGGGATT
B12: UCCUGCA (DNA:RNA)
RNA: B1 RNA with G26C, G28U, A29G, U30C
DNA 1: CAATCTGAATTCCGGTCTCCC
DNA 2: TGGTGGCTACGACGGGATT
B13: UGGUGCA (DNA:RNA)
RNA: B1 RNA with C27G, G28U, A29G, U30C
DNA 1: CAATCTGAATTCCGGTCTCCC
DNA 2: TGGTGGCTACGACGGGATT
B14: UGCAUUA (DNA:RNA)
RNA: B1 RNA with G28A, A29U
DNA 1: CAATCTGAATTCCGGTCTCCC
DNA 2: TGGTGGCTACGACGGGATT
B15: UGCAUUC (DNA:RNA)
RNA: B1 RNA with G28A, A29U, A31C
DNA 1: CAATCTGAATTCCGGTCTCCC
DNA 2: TGGTGGCTACGACGGGATT
B16: GGUGCAU (DNA:RNA)
RNA: B7 RNA with U26G, U28G, U29C, G30A
DNA 1: CAATCTGAATTCCGGTCTCCC
DNA 2: TGGTGGCTACGACGGGATT
B17: CCGUGCA (DNA:RNA)
RNA: B7 RNA with G25C, U26C, U27G, U29G, G30C, U31A
DNA 1: CAATCTGAATTCCGGTCTCCC
DNA 2: TGGTGGCTACGACGGGATT
B18: UGCUGCA (DNA:RNA)
RNA: B1 RNA with G28U, A29G, U30C
DNA 1: CAATCTGAATTCCGGTCTCCC
DNA 2: TGGTGGCTACGACGGGATT
B19: CUGUGCA (DNA:RNA)
RNA: B7 RNA with G25C, U27G, U29G, G30C, U31A
DNA 1: CAATCTGAATTCCGGTCTCCC
DNA 2: TGGTGGCTACGACGGGATT
B20: GGGUGCA (DNA:RNA)
RNA: B7 RNA with U26G, U27G, U29G, G30C, U31A
DNA 1: CAATCTGAATTCCGGTCTCCC
DNA 2: TGGTGGCTACGACGGGATT
B21: CUGUGUG (DNA:RNA)
RNA: B7 RNA with G25C, U27G, U29G, G30U, U31G
DNA 1: CAATCTGAATTCCGGTCTCCC
DNA 2: TGGTGGCTACGACGGGATT
B22: ACUCAGC (DNA:RNA)
RNA: B7 RNA with G25A, U26C, U28C, U29A, U31C
DNA 1: CAATCTGAATTCCGGTCTCCC
DNA 2: TGGTGGCTACGACGGGATT
B23: GUAGGCC (DNA:RNA)
RNA: B7 RNA with U27A, U28G, U29G, G30C, U31C
DNA 1: CAATCTGAATTCCGGTCTCCC
DNA 2: TGGTGGCTACGACGGGATT
B24: UAAAGUG (DNA:RNA)
RNA: B1 RNA with G26A, C27A, G28A, A29G, A31G
DNA 1: CAATCTGAATTCCGGTCTCCC
DNA 2: TGGTGGCTACGACGGGATT
B25: CACUAAU (DNA:RNA)
RNA: B7 RNA with G25C, U26A, U27C, U29A, G30A
DNA 1: CAATCTGAATTCCGGTCTCCC
DNA 2: TGGTGGCTACGACGGGATT
B26: UACCGCC (DNA:RNA)
RNA: B1 RNA with G26A, G28C, A29G, U30C, A31C
DNA 1: CAATCTGAATTCCGGTCTCCC
DNA 2: TGGTGGCTACGACGGGATT
B27: AAUUCUA (DNA:RNA)
RNA: B7 RNA with G25A, U26A, U29C, G30U, U31A
DNA 1: CAATCTGAATTCCGGTCTCCC
DNA 2: TGGTGGCTACGACGGGATT
B28: UGCAUCC (DNA:RNA)
RNA: B1 RNA with G28A, A29U, U30C, A31C
DNA 1: CAATCTGAATTCCGGTCTCCC
DNA 2: TGGTGGCTACGACGGGATT
B29: UGCAUCA (DNA:RNA)
RNA: B1 RNA with G28A, A29U, U30C
DNA 1: CAATCTGAATTCCGGTCTCCC
DNA 2: TGGTGGCTACGACGGGATT
B30: UGCAUCG (DNA:RNA)
RNA: B1 RNA with G28A, A29U, U30C, A31G
DNA 1: CAATCTGAATTCCGGTCTCCC
DNA 2: TGGTGGCTACGACGGGATT
B31: AGGGCCC (DNA:RNA)
RNA: B1 RNA with U25A, C27G, A29C, U30C, A31C
DNA 1: CAATCTGAATTCCGGTCTCCC
DNA 2: TGGTGGCTACGACGGGATT

Numbering of substitutions follows the chain as printed; changes in the protein carry UniProt numbers. Over roughly 16,000 sequences, “ka relative to ugcaugu” has its median near 0.0091; the highest 2% begin near 0.032. This excerpt belongs to a sample that is enriched for the highest values.

The target in this assay is T1, RBFOX1 RRM. The assay is described as follows: EMSA; HiTS-Eq, 1 nM pool, 10 min; buffer printed only for the single-RNA assays: 10 mM Tris pH 7.5, 150 mM NaCl, 3.4 mM EDTA, 0.001% NP-40, 30 C. To be noted: tags: His6 N-terminal (pET28a); label: 5' 32P. Put shortly:
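Purified RbFox RRM (wild type or mutant) was equilibrated for 10 min in 50 µL with 1 nM of a 5′-radiolabelled pool of RNA with 7 randomized nucleotides, its flanks annealed to DNA oligonucleotides, across increasing protein concentrations. Free RNA was separated by 8% native PAGE, excised, reverse-transcribed, PCR-barcoded and sequenced on an Illumina HiSeq 2500. Relative association constants came from read-count changes of each variant against the control reaction, normalised to the cognate motif.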
In general terms: In EMSA bound probe runs differently from free probe, usually more slowly.
Take B1: the binding signal is 0.017 KA relative to UGCAUGU.
As for B2, the figure is 0.0174 KA relative to UGCAUGU; as for B3, 0.0263 KA relative to UGCAUGU; as for B4, 0.00233 KA relative to UGCAUGU.
For B5 the value was 0.0129 KA relative to UGCAUGU.
For B6 the value was 0.0222 KA relative to UGCAUGU.
Take B7: the binding signal was 0.0195 KA relative to UGCAUGU.
As for B8, the figure is 0.000933 KA relative to UGCAUGU; as for B9, 0.0355 KA relative to UGCAUGU; as for B10, 0.0194 KA relative to UGCAUGU.
For B11 the value was 0.0136 KA relative to UGCAUGU.
As for B12, the binding signal is 0.0135 KA relative to UGCAUGU.
On to B13, for which the binding signal is 0.0327 KA relative to UGCAUGU.
As for B14, the binding signal was 0.0146 KA relative to UGCAUGU.
Regarding B15, the binding signal is 0.0105 KA relative to UGCAUGU.
For B16 the value was 0.0241 KA relative to UGCAUGU.
As for B17, the figure is 0.017 KA relative to UGCAUGU; as for B18, 0.0343 KA relative to UGCAUGU.
As for B19, the figure is 0.0239 KA relative to UGCAUGU; as for B20, 0.0415 KA relative to UGCAUGU.
Turning to B21, the binding signal is 0.027 KA relative to UGCAUGU.
For B22 the value was 0.00534 KA relative to UGCAUGU.
As for B23, the figure is 0.00837 KA relative to UGCAUGU; as for B24, 0.00935 KA relative to UGCAUGU; as for B25, 0.00175 KA relative to UGCAUGU.
For B26 the value was 0.00921 KA relative to UGCAUGU; for B27, 0.00109 KA relative to UGCAUGU.
As to B28, the binding signal is 0.0337 KA relative to UGCAUGU.
As for B29, the figure is 0.0118 KA relative to UGCAUGU; as for B30, 0.0295 KA relative to UGCAUGU; as for B31, 0.0184 KA relative to UGCAUGU.

(Values after article PMC9911399, “Two distinct binding modes provide the RNA-binding protein RbFox with extraordinary sequence specificity”.)
